# Source: PubChem BioAssay AID1347074 (Center for Chemical Genomics, University of Michigan, 2019)
# The whole screen tested about 47,000 compounds, of which about 2,800 (6%) were called active. Cut-off read from the data, not from the text of the source: active = z-score above about 3 (passing the limit was not always enough); inactive = the rest. The full list was thinned out, with actives kept by preference.
# Biological target: Endoribonuclease Dicer (Homo sapiens) (UniProt Q9UPY3)
# Test: Dicer cleavage of pre-miR-21 blockers – biochemical, cat-ELCCA, chemiluminescence, primary screen (AID 1347074);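 note: plate controls were vehicle for no effect and no enzyme for full effect; higher signal means more uncleaved substrate so more Dicer inhibition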
# Details: cat-ELCCA pre-miR-21 Dicer processing, at 25 µM, active compounds read high
# Chain of Endoribonuclease Dicer (Homo sapiens) (Q9UPY3 whole entry, looked up): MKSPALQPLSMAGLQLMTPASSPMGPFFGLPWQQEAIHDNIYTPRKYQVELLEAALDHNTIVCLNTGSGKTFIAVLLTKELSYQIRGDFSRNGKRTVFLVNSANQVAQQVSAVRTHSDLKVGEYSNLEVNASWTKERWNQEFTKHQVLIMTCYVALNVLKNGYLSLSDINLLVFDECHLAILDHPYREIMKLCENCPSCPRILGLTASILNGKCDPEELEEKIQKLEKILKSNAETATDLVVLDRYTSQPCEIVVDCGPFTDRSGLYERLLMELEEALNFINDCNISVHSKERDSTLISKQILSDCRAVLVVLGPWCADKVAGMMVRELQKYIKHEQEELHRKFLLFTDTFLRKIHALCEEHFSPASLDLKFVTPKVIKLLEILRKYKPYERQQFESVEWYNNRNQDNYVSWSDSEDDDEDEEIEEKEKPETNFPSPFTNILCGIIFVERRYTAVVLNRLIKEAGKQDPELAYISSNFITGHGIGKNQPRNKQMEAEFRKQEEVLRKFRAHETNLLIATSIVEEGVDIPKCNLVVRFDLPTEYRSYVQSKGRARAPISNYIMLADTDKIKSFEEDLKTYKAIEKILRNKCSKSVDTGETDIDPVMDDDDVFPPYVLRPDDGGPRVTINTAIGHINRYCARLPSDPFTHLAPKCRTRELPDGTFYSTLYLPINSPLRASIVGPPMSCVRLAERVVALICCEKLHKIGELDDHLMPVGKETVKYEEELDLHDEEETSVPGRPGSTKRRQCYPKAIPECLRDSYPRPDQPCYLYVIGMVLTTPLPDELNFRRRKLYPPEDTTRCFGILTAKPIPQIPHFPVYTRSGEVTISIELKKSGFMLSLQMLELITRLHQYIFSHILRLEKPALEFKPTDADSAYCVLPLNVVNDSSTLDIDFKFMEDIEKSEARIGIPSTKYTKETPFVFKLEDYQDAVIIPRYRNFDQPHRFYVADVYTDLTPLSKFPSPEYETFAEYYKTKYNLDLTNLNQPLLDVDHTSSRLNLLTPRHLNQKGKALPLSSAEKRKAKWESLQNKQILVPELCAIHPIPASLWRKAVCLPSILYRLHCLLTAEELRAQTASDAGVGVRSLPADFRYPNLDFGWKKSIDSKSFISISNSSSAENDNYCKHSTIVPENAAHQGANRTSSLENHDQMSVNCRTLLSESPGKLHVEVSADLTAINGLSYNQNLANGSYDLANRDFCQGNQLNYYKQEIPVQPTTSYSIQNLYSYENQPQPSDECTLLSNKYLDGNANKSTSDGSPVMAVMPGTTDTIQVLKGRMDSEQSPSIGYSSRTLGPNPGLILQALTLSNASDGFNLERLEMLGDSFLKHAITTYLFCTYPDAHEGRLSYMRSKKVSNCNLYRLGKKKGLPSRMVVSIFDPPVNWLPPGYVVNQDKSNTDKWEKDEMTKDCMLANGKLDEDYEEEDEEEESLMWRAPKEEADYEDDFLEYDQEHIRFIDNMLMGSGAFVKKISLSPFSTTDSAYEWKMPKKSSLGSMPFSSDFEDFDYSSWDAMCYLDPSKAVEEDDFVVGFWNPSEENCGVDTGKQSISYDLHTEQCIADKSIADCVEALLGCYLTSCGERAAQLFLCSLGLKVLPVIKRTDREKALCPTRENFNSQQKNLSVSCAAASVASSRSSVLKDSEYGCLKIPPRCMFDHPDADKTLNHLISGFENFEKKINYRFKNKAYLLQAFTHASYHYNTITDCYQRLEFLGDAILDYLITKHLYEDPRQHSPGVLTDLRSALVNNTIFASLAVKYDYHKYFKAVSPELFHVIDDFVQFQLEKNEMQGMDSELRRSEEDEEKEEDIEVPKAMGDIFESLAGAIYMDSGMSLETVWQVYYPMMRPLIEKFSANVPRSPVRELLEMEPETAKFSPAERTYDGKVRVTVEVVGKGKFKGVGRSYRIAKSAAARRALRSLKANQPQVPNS
row,SMILES,z-score
1,CCOc1c(Br)cc(CNCCc2c[nH]c3ccccc23)cc1OC,6.45 (active)
2,CC[N+]1(C)CCCC(OC(=O)C(O)(c2ccccc2)c2ccccc2)C1 (stereo not given),-0.07 (inactive)
3,Fc1ccccc1CN1CCN(Cc2ccc3c(c2)OCO3)CC1,-0.5 (inactive)
4,Cc1cccc(-c2nc(C)cc(OC(=O)N(C)C)n2)c1,-0.47 (inactive)
5,CN(C)C(=O)Oc1nnc(SCCS(=O)(=O)c2ccc(F)cc2)n1C1CC1,-1.56 (inactive)
